# Results taken from PubChem BioAssay (NCI).
# The panel holds about 79,000 compounds, 15% with a hit somewhere; the sample as a whole holds those more often. Unmarked numbers belong to inactive results. Active and inactive are the calls of the source. No stated cut-off is given here; in the data, active means growth inhibition above about 70%; inactive means the rest.
# Assays:
# [1] = NCI Yeast Anticancer Drug Screen. Data for the rad52 strain (AID 147);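 further: 0% = growth of vehicle-treated control cultures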; conditions: S. cerevisiae rad52 mutant growth inhibition, stronger effect = higher value
# Procedure, shortened: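 Inhibition of yeast growth, referenced to vehicle controls, was the measured output for a strain with defective DNA damage repair.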
# [2] = NCI Yeast Anticancer Drug Screen. Data for the wt1 strain (AID 149);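 further: 0% = growth of vehicle-treated wt1 cultures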; conditions: S. cerevisiae wt1 strain (SPY 50644) growth inhibition, stronger effect = higher value
# Procedure, shortened: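 Each compound is tested on wt1 yeast and the loss of growth versus vehicle gives the inhibition value.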
# [3] = NCI Yeast Anticancer Drug Screen. Data for the mgt1 strain (AID 153); conditions: S. cerevisiae mgt1 mutant growth inhibition, stronger effect = higher value
# Procedure, shortened: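 In the mgt1 strain, test compounds were added and growth inhibition was determined relative to vehicle-treated controls.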
# [4] = NCI Yeast Anticancer Drug Screen. Data for the rad50 strain (AID 155);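 further: 0% = growth of vehicle-only cultures of the same strain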; conditions: S. cerevisiae rad50 strain growth inhibition, stronger effect = higher value
# Procedure, shortened: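 Vehicle-treated cultures provide the reference for the growth inhibition reported for compound-exposed, repair-deficient yeast.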
# [5] = NCI Yeast Anticancer Drug Screen. Data for the mec2-1 strain (AID 157); conditions: S. cerevisiae mec2-1 strain, stronger effect = higher value
# Procedure, shortened: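 Each compound was tested on mec2-1 yeast, a strain altered in DNA damage repair or cell cycle control. Growth inhibition is reported relative to vehicle.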
# [6] = NCI Yeast Anticancer Drug Screen. Data for the rad14 strain (AID 159);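 further: 0% = growth of vehicle-treated control cultures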; conditions: S. cerevisiae rad14 strain growth inhibition, stronger effect = higher value
# Procedure, shortened: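 Inhibition of growth is reported for a repair-deficient yeast mutant following compound treatment, calculated relative to cultures that received vehicle.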
# [7] = NCI Yeast Anticancer Drug Screen. Data for the sgs1 mgt1 strain (AID 161);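 further: 0% = growth of cultures given vehicle only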; conditions: S. cerevisiae sgs1 mgt1 strain, stronger effect = higher value
# Procedure, shortened: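 Genetically altered yeast, compound exposure, growth inhibition relative to vehicle.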
# [8] = NCI Yeast Anticancer Drug Screen. Data for the CLN2oe strain (AID 163);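 further: 0% = growth of vehicle-only control cultures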; conditions: S. cerevisiae CLN2oe strain, stronger effect = higher value
# Procedure, shortened: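 First, the altered yeast strain was treated with each compound; second, its growth was measured; finally, inhibition was derived by comparison with vehicle controls.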
# [9] = NCI Yeast Anticancer Drug Screen. Data for the cln2 rad14 strain (AID 165);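 further: 0% = growth equal to vehicle treated cultures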; conditions: S. cerevisiae cln2 rad14 strain, stronger effect = higher value
# Procedure, shortened: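 Test compounds were added to cln2 rad14 yeast cultures; inhibition of growth was then determined by comparison with vehicle treatment.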
# [10] = NCI Yeast Anticancer Drug Screen. Data for the bub3 strain (AID 167); conditions: S. cerevisiae bub3 mutant strain, stronger effect = higher value
# Procedure, shortened: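 Mutant yeast screening strain plus compound; vehicle-treated cultures serve as the 0% inhibition reference.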
# [11] = NCI Yeast Anticancer Drug Screen. Data for the wt2 strain (AID 169); conditions: S. cerevisiae wt2 strain growth inhibition, stronger effect = higher value
# Procedure, shortened: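 The panel's yeast strains carry defined changes in DNA repair or cell cycle genes. Each strain is grown with compound, and growth loss is scored relative to vehicle.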
# [12] = NCI Yeast Anticancer Drug Screen. Data for the mlh1 strain (AID 171);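 further: 0% = growth of vehicle-treated control cultures of the same strain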; conditions: S. cerevisiae mlh1 strain growth inhibition, stronger effect = higher value
# Procedure, shortened: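 Inhibition values reflect reduced yeast growth in the presence of compound, referenced to vehicle controls, using a strain chosen for its alteration in DNA repair or cell cycle control.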
# [13] = NCI Yeast Anticancer Drug Screen. Data for the sgs1 strain (AID 173);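 further: 0% = growth of vehicle-only control cultures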; conditions: S. cerevisiae sgs1 mutant, stronger effect = higher value
# Procedure, shortened: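 Vehicle-treated cultures served as reference for growth inhibition of a yeast strain altered in DNA damage repair or cell cycle control after compound exposure.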
# [14] = NCI Yeast Anticancer Drug Screen. Data for the mlh1 rad18 strain (AID 175); conditions: S. cerevisiae mlh1 rad18 strain growth inhibition, stronger effect = higher value
# Procedure, shortened: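 Inhibition values reflect reduced growth of mutant yeast versus vehicle-treated controls following compound exposure; the mutations affect DNA damage repair.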
# [15] = NCI Yeast Anticancer Drug Screen. Data for the rad18 strain (AID 177); conditions: S. cerevisiae rad18 mutant growth inhibition, stronger effect = higher value
# Procedure, shortened: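 Steps: expose repair-mutant yeast to compound; measure growth; express as inhibition relative to vehicle control.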
# [16] = at 5.0 µM (retest, dose inferred, filed as 0.5)
# [17] = at 50.0 µM (retest, dose inferred, filed as 5.0)
smiles,measurement,setting,value
Cc1ccc(NC(=O)/C(CC2N=c3c(ccc4c(O)c5ccccc5c(O)c34)=NC2O)=N/NC(C)(C)C)cc1 (stereo unspecified),growth inhibition,[1]; at 1.2 µM,7%
same,growth inhibition,[1]; at 3.7 µM,9%
same,growth inhibition,[1]; at 11.0 µM,33%
same,growth inhibition,[1]; at 33.0 µM,49%
same,growth inhibition,[1]; at 100.0 µM,61%
same,growth inhibition,[2]; at 1.2 µM,-19%
same,growth inhibition,[2]; at 3.7 µM,2%
same,growth inhibition,[2]; at 11.0 µM,-2%
same,growth inhibition,[2]; at 33.0 µM,8%
same,growth inhibition,[2]; at 100.0 µM,-6%
same,growth inhibition,[3]; at 1.2 µM,16%
same,growth inhibition,[3]; at 3.7 µM,5%
same,growth inhibition,[3]; at 11.0 µM,-1%
same,growth inhibition,[3]; at 33.0 µM,22%
same,growth inhibition,[3]; at 100.0 µM,22%
same,growth inhibition,[4]; at 1.2 µM,17%
same,growth inhibition,[4]; at 3.7 µM,23%
same,growth inhibition,[4]; [16],-3%
same,growth inhibition,[4]; at 11.0 µM,30%
same,growth inhibition,[4]; at 33.0 µM,54%
same,growth inhibition,[4]; [17],65%
same,growth inhibition,[4]; at 50.0 µM,77.6% (active)
same,growth inhibition,[4]; at 100.0 µM,65%
same,growth inhibition,[5]; at 1.2 µM,15%
same,growth inhibition,[5]; at 3.7 µM,18%
same,growth inhibition,[5]; [16],13%
same,growth inhibition,[5]; at 11.0 µM,38%
same,growth inhibition,[5]; at 33.0 µM,44%
same,growth inhibition,[5]; [17],25%
same,growth inhibition,[5]; at 50.0 µM,1.25%
same,growth inhibition,[5]; at 100.0 µM,35%
same,growth inhibition,[6]; at 1.2 µM,9%
same,growth inhibition,[6]; at 3.7 µM,-9%
same,growth inhibition,[6]; at 11.0 µM,-10%
same,growth inhibition,[6]; at 33.0 µM,0%
same,growth inhibition,[6]; at 100.0 µM,1%
same,growth inhibition,[7]; [16],-7%
same,growth inhibition,[7]; [17],2%
same,growth inhibition,[7]; at 50.0 µM,-0.2%
same,growth inhibition,[8]; at 1.2 µM,-5%
same,growth inhibition,[8]; at 3.7 µM,-2%
same,growth inhibition,[8]; at 11.0 µM,3%
same,growth inhibition,[8]; at 33.0 µM,0%
same,growth inhibition,[8]; at 100.0 µM,1%
same,growth inhibition,[9]; [16],-25%
same,growth inhibition,[9]; [17],-3%
same,growth inhibition,[9]; at 50.0 µM,-19.9%
same,growth inhibition,[10]; at 1.2 µM,-3%
same,growth inhibition,[10]; at 3.7 µM,-2%
same,growth inhibition,[10]; [16],3%
same,growth inhibition,[10]; at 11.0 µM,-1%
same,growth inhibition,[10]; at 33.0 µM,1%
same,growth inhibition,[10]; [17],17%
same,growth inhibition,[10]; at 50.0 µM,33.6%
same,growth inhibition,[10]; at 100.0 µM,-1%
same,growth inhibition,[11]; at 1.2 µM,0%
same,growth inhibition,[11]; at 3.7 µM,1%
same,growth inhibition,[11]; at 11.0 µM,4%
same,growth inhibition,[11]; at 33.0 µM,5%
same,growth inhibition,[11]; at 100.0 µM,7%
same,growth inhibition,[12]; at 1.2 µM,7%
same,growth inhibition,[12]; at 3.7 µM,16%
same,growth inhibition,[12]; at 11.0 µM,10%
same,growth inhibition,[12]; at 33.0 µM,28%
same,growth inhibition,[12]; at 100.0 µM,16%
same,growth inhibition,[13]; at 1.2 µM,3%
same,growth inhibition,[13]; at 3.7 µM,4%
same,growth inhibition,[13]; at 11.0 µM,2%
same,growth inhibition,[13]; at 33.0 µM,1%
same,growth inhibition,[13]; at 100.0 µM,1%
same,growth inhibition,[14]; [16],3%
same,growth inhibition,[14]; [17],32%
same,growth inhibition,[14]; at 50.0 µM,27.4%
same,growth inhibition,[15]; at 1.2 µM,-4%
same,growth inhibition,[15]; at 3.7 µM,12%
same,growth inhibition,[15]; at 11.0 µM,20%
same,growth inhibition,[15]; at 33.0 µM,40%
same,growth inhibition,[15]; at 100.0 µM,18%
O=[N+]([O-])c1cccc2nc3ccccc3c(NCCC[N+]3([O-])CCCCC3)c12,growth inhibition,[1]; at 1.2 µM,20%
same,growth inhibition,[1]; at 3.7 µM,47%
same,growth inhibition,[1]; at 11.0 µM,80% (active)
same,growth inhibition,[1]; at 33.0 µM,90% (active)
same,growth inhibition,[1]; at 100.0 µM,94% (active)
same,growth inhibition,[2]; at 1.2 µM,1%
same,growth inhibition,[2]; at 3.7 µM,2%
same,growth inhibition,[2]; at 11.0 µM,4%
same,growth inhibition,[2]; at 33.0 µM,15%
same,growth inhibition,[2]; at 100.0 µM,46%
same,growth inhibition,[3]; at 1.2 µM,0%
same,growth inhibition,[3]; at 3.7 µM,1%
same,growth inhibition,[3]; at 11.0 µM,5%
same,growth inhibition,[3]; at 33.0 µM,7%
same,growth inhibition,[3]; at 100.0 µM,56%
same,growth inhibition,[4]; at 1.2 µM,4%
same,growth inhibition,[4]; at 3.7 µM,16%
same,growth inhibition,[4]; [16],67%
same,growth inhibition,[4]; at 11.0 µM,47%
same,growth inhibition,[4]; at 33.0 µM,82% (active)
same,growth inhibition,[4]; [17],93% (active)
same,growth inhibition,[4]; at 50.0 µM,81.3% (active)
same,growth inhibition,[4]; at 100.0 µM,91% (active)
same,growth inhibition,[5]; at 1.2 µM,1%
same,growth inhibition,[5]; at 3.7 µM,8%
same,growth inhibition,[5]; [16],39%
same,growth inhibition,[5]; at 11.0 µM,35%
same,growth inhibition,[5]; at 33.0 µM,86% (active)
same,growth inhibition,[5]; [17],98% (active)
same,growth inhibition,[5]; at 50.0 µM,96% (active)
same,growth inhibition,[5]; at 100.0 µM,96% (active)
same,growth inhibition,[6]; at 1.2 µM,6%
same,growth inhibition,[6]; at 3.7 µM,28%
same,growth inhibition,[6]; at 11.0 µM,86% (active)
same,growth inhibition,[6]; at 33.0 µM,95% (active)
same,growth inhibition,[6]; at 100.0 µM,98% (active)
same,growth inhibition,[7]; [16],78% (active)
same,growth inhibition,[7]; [17],96% (active)
same,growth inhibition,[7]; at 50.0 µM,93.5% (active)
same,growth inhibition,[8]; at 1.2 µM,-2%
same,growth inhibition,[8]; at 3.7 µM,-5%
same,growth inhibition,[8]; at 11.0 µM,46%
same,growth inhibition,[8]; at 33.0 µM,85% (active)
same,growth inhibition,[8]; at 100.0 µM,94% (active)
same,growth inhibition,[9]; [16],95% (active)
same,growth inhibition,[9]; [17],98% (active)
same,growth inhibition,[9]; at 50.0 µM,97.1% (active)
same,growth inhibition,[10]; at 1.2 µM,-13%
same,growth inhibition,[10]; at 3.7 µM,-8%
same,growth inhibition,[10]; [16],-4%
same,growth inhibition,[10]; at 11.0 µM,34%
same,growth inhibition,[10]; at 33.0 µM,82% (active)
same,growth inhibition,[10]; [17],86% (active)
same,growth inhibition,[10]; at 50.0 µM,38.7%
same,growth inhibition,[10]; at 100.0 µM,87% (active)
same,growth inhibition,[11]; at 1.2 µM,0%
same,growth inhibition,[11]; at 3.7 µM,6%
same,growth inhibition,[11]; at 11.0 µM,25%
same,growth inhibition,[11]; at 33.0 µM,85% (active)
same,growth inhibition,[11]; at 100.0 µM,96% (active)
same,growth inhibition,[12]; at 1.2 µM,0%
same,growth inhibition,[12]; at 3.7 µM,2%
same,growth inhibition,[12]; at 11.0 µM,8%
same,growth inhibition,[12]; at 33.0 µM,28%
same,growth inhibition,[12]; at 100.0 µM,66%
same,growth inhibition,[13]; at 1.2 µM,40%
same,growth inhibition,[13]; at 3.7 µM,70% (active)
same,growth inhibition,[13]; at 11.0 µM,84% (active)
same,growth inhibition,[13]; at 33.0 µM,91% (active)
same,growth inhibition,[13]; at 100.0 µM,93% (active)
same,growth inhibition,[14]; [16],84% (active)
same,growth inhibition,[14]; [17],98% (active)
same,growth inhibition,[14]; at 50.0 µM,94.4% (active)
same,growth inhibition,[15]; at 1.2 µM,93% (active)
same,growth inhibition,[15]; at 3.7 µM,95% (active)
same,growth inhibition,[15]; at 11.0 µM,96% (active)
same,growth inhibition,[15]; at 33.0 µM,96% (active)
same,growth inhibition,[15]; at 100.0 µM,96% (active)
